We go through 117 compounds from PubChem BioAssay AID488969 (Vanderbilt High Throughput Screening Facility, 2010).

Whole data set: some 110,000 compounds, median “z-score” near -0.1, cut for the highest 2% near 2. Many of the other results were omitted from the sample, so the highest values are more common in it than they were. The source made the active and inactive calls.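 Rule for the calls: active = z-score in the third read window above 3 or below -3; inactive = the rest.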

For this assay, the target named is Metabotropic glutamate receptor 8 (Rattus norvegicus) (UniProt P70579). Nature of the assay: mGluR8 Gi/Go-coupled signaling modulation – cell-based, rat, thallium flux, HTS, primary screen (AID 488969). The following applies: HEK293 rat mGluR8, GIRK (G protein-gated inwardly rectifying potassium channel) thallium flux, FluoZin2; at 10 µM; stronger effect = higher value; submaximal glutamate (EC20) added with thallium.
Sequence of Metabotropic glutamate receptor 8 (Rattus norvegicus) (P70579 whole entry, looked up): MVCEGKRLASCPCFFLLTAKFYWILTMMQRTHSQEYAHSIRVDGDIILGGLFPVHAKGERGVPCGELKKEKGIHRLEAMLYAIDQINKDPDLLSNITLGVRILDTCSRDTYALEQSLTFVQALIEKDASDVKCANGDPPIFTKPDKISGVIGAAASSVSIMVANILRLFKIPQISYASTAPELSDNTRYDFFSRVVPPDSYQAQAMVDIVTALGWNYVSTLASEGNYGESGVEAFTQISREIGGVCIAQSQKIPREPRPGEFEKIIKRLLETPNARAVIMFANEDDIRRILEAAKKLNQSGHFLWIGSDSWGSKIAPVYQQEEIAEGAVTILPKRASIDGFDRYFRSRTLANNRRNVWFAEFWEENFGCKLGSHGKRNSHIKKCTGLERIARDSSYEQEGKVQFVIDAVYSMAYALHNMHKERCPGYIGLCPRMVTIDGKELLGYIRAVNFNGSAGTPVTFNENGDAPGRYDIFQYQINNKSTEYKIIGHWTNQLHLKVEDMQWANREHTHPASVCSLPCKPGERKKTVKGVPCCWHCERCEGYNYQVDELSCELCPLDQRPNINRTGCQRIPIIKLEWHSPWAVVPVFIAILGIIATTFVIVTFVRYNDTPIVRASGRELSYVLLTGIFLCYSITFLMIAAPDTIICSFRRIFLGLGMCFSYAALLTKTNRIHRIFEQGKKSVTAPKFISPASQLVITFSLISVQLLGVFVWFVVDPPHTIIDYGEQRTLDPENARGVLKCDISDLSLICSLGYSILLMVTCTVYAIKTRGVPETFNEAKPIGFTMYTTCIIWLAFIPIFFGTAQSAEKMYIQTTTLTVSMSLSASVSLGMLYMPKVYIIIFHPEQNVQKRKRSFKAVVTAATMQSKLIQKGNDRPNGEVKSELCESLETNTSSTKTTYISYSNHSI
As for `CCOC(=O)c1cc(C(C)=O)c(=O)n(C)c1N`, the z-score is -0.198. `Cc1cc(C)cc(NS(=O)(=O)c2ccc3oc(=O)ccc3c2)c1` gave a z-score of 2.23. As to `COC(=O)c1cc(=O)n(CCc2ccccc2F)c(=Nc2ccc(F)c(Cl)c2)s1`, the z-score was -0.11. As to `CC(NC(=O)COc1ccc(/C=N/NC(=O)C(=O)Nc2ccccc2Br)cc1)c1ccccc1` (configuration not stated), the z-score worked out at 0.00853. For the compound `OC(CNCC1CCCO1)Cn1c2ccc(Br)cc2c2cc(Br)ccc21` (configuration not stated), the z-score was 3.72 (active).

The compound `Cc1cc(C)c(C(=O)CSc2nnc(-c3cccnc3)n2C)c(C)c1` registered a z-score of 0.116. For `CCOC(=O)C(CC)Sc1nnc2cc(C)c3ccccc3n12` (configuration not stated), the z-score is 7.83 (active). The compound `C=CCc1ccccc1OCC(O)CN(CC)CC` (configuration not stated) displayed a z-score of 0.0462. Compound `C/C(CC1CC2=C(CC1(C)C)C(C)(C)CCC2)=N\NC(N)=S` (configuration not stated) displayed a z-score of 0.599. The same measure for `CCOC(=O)C1[C@H]2C(=O)N(CCCOC)C[C@]23C=C[C@H]1O3` (some centres not stated): -0.0146; for `CC12CC3CC(C)(C1)CC(C(=O)NC(=S)N1CCCCC1)(C3)C2`: 8.62 (active); for `CC(C1CC1)N(C(=O)NC1CCS(=O)(=O)C1)c1ccccc1` (configuration not stated): -0.27. The same measure for `CN1CCN(c2ncnc3c2cnn3-c2ccc(Cl)cc2)CC1`: 0.276; for `CCn1c2ccccc2c2cc(/C=N/n3c(C)nnc3C)ccc21`: -1.04; for `Cc1nc2c(C)cccc2cc1C(=O)N/N=C/c1cccnc1`: -0.392.

Consider `CCC(C)c1ccc(NC(=S)Nc2ccc(OC)c(OC)c2)cc1` (configuration not stated), for which the z-score is 5.09 (active).

As for `CCOC(=O)C1CCN(C(=O)C23CC4CC(CC(C4)C2)C3)CC1`, the z-score was 0.212.

Take `Nc1c(C(O)(C(F)(F)F)C(F)(F)F)cc(C(O)(C(F)(F)F)C(F)(F)F)c2ccccc12`: the z-score was found to be 0.066. As for `CC1SC(c2ccccc2Cl)NC1=O` (configuration not stated), the z-score was -0.0543. For the compound `CCN(CC)CCNC(=O)C12CC3CC(C)(CC(C)(C3)C1)C2`, the z-score amounted to 0.873. The same measure for `COC(=O)c1ccc(N2C(=O)CC(Sc3n[nH]c(C)n3)C2=O)cc1` (configuration not stated): 4.88 (active); for `CC12CC3CC(C)(C1)CC(C(=O)NC(=S)N1CCOCC1)(C3)C2`: 3.1 (active); for `CCOC(=O)NC1(C(F)(F)F)NC(=O)N(C2CCCCC2)C1=O` (configuration not stated): 2.9. With `N/C(=N\OC(=O)CSc1ccccc1)c1cccc([N+](=O)[O-])c1`, the z-score was -0.477. `Cc1c(-n2c(=S)[nH]c3ccccc3c2=O)c(=O)n(-c2ccccc2)n1C`: the z-score came to 0.153. As for `CCOC(=O)/C(C#N)=C/C1=C(N2CCCC2)CC(C)(CC)OC1` (configuration not stated), the z-score stood at -0.501. In the case of `COc1ccc(-n2c(=O)[nH]cc(C(=O)Nc3ccc(NC(C)=O)cc3)c2=O)cc1`, the z-score was 9.34 (active). Turning to `Clc1ccc2c(c1)CCc1cccnc1C2=C1CCNCC1`, the z-score is 2.74. As for `COc1ccccc1C(c1nnnn1C(C)(C)C)N1CCN(Cc2ccncc2)CC1` (configuration not stated), the z-score was -0.332.

In turn, `O=C(Nc1ccc(Cl)cc1)Nc1ccccc1C(=O)NCc1ccco1` yielded a z-score of -0.534.

`Cc1cc(C)c2nc(SCC(=O)NCCN3C(=O)CSC3=O)cc(C)c2c1` showed a z-score of -0.238.

Consider `COc1ccc(Br)cc1S(=O)(=O)N1CCCC1`, for which the z-score is -0.0684. As to `Nc1ncnc(Nc2ccc(F)cc2)n1`, the z-score is 0.0495. The same measure for `O=C1OCCC1Sc1nc2ccccc2n1Cc1ccccc1` (configuration not stated): -1.37; for `O=C(NC(Nc1nc2ccc([N+](=O)[O-])cc2s1)(C(F)(F)F)C(F)(F)F)c1cccnc1`: 0.978. Consider `CCc1nnc(NC(=O)c2ccc(S(=O)(=O)N3CCc4ccccc4C3)cc2)s1`, for which the z-score is -0.158. Turning to `Cc1[nH]n(-c2ccccc2)c(=O)c1S(=O)(=O)c1ccccc1`, the z-score was -0.642. In turn, `Cn1c(=O)cc(SCC(=O)NCC2CCCO2)c2ccc(Cl)cc21` (configuration not stated) returned a z-score of 0.0952.

Consider `Cc1cccc(NC(=S)NCCc2c[nH]c3ccccc23)c1`, for which the z-score was 0.201. Next, `O=S(=O)(c1ccc(Cl)cc1)N1CCN(C(=S)Nc2ccc(F)c(Cl)c2)CC1`: 0.862. `CC(=O)NC12CC3CC(CC(CC(=O)O)(C3)C1)C2` yielded a z-score of 0.634. Next, `COc1ccc(N=C2C(=Nc3ccc(OC)cc3)N(c3ccc(OC)cc3)C(=S)N2C)cc1`: -0.0804.

Turning to `CC(C)OC(=O)CC12CN3CN(C1)CC(CC(=O)OC(C)C)(C3)C2=O`, the z-score is 3.43 (active). In turn, `Brc1ccc(-c2csc(-c3ccncc3)n2)cc1` displayed a z-score of 0.161. In turn, `O=C(CSc1cccc2cccnc12)OCC(=O)c1ccc(Br)cc1` returned a z-score of -0.113. In turn, `CCN(CC)P1(=O)OC(c2cc(OC)c(OC)c(OC)c2)=Nc2c1c(C)nn2-c1ccccc1` (configuration not stated) came in with a z-score of -1.4. Regarding `CN1CCOCCOCCN(C)C(=O)N2CCOCCOCCN(CCOCC2)C1=O`, the z-score is 1.25. The same measure for `Cc1c(C2Nc3ccccc3NC3=C2C(=O)CC(C)(C)C3)cnn1C` (configuration not stated): 4.64 (active). In turn, `Cc1c(C(=O)O)cccc1-c1ccc(C=O)o1` had a z-score of 0.12. In turn, `COc1cc(/C=N/NC(=O)c2sc(N)c(C#N)c2C)cc(Br)c1O` had a z-score of -0.544. As for `Cc1ccc(N2CC(C(=O)N/N=C/c3sccc3C)CC2=O)cc1` (configuration not stated), the z-score is 3.3 (active). Take `CCOC(=O)c1ccc(CNCc2ccc(C)cc2)cc1`: the z-score is 0.302.

The compound `COCC(C)n1c(SCC(=O)NC(=O)Nc2ccc3c(c2)OCCO3)nc2ccccc2c1=O` (configuration not stated) had a z-score of -1.25. As to `O=C(NCCCCNC(=O)c1cccnc1)c1cccnc1`, the z-score was 8.98 (active). The same measure for `O=C(NCCCCNC(=O)c1ccc(Cl)s1)c1ccc(Cl)s1`: -0.423. In the case of `Oc1ccc(/C=N/NC(=S)NCc2ccco2)cc1`, the z-score was 0.806. The same measure for `Cc1cc2c(cc1C)NC1(C(=O)Nc3ccccc31)C1=C(CC(C)(C)CC1=O)N2` (configuration not stated): 0.0524; for `CCOc1ccc(CN(Cc2ccco2)S(=O)(=O)c2ccc(-n3cnnn3)c(OC)c2)cc1`: 2.75. Next, `O=S(=O)(c1ccccc1)n1nc(-c2ccccc2)nc1NCc1ccco1`: -0.0427.

For `Cc1ccc(NS(=O)(=O)c2cc([N+](=O)[O-])ccc2NNC(=S)Nc2cccc(Cl)c2)c(C)c1`, the z-score is -0.12.

The compound `CNCCCC1Sc2ccccc2Oc2ccccc21` (configuration not stated) displayed a z-score of 2.85. `O=c1c2ccccc2ncn1CCCOc1ccccc1[N+](=O)[O-]` had a z-score of -0.198. The compound `Cn1c(=O)[nH]c2sc3c(c2c1=O)CC(C)(C)OC3` came in with a z-score of -0.263. `c1ccc(-c2nnc3ccc(N4CCCC4)nn23)cc1`: the z-score is -4.38 (active). With `O=C(NNc1ncc(C(F)(F)F)cc1Cl)c1c(Cl)cccc1Cl`, the z-score was 0.951. Compound `COC(=O)c1nn(Cc2ccccc2)c(=O)c2ccccc12` returned a z-score of 0.721.

Take `CCOC(=O)Cc1csc(SCC(=O)Nc2cccc(Cl)c2)n1`: the z-score is 0.368. The same measure for `CCCCn1c(=N)n(CC(O)COc2cccc(C)c2)c2ccccc21` (configuration not stated): 4.52 (active).

In the case of `CCCn1c(C)cc(/C=C(\C#N)C(=O)OCC(=O)Nc2cccc(OC)c2)c1C`, the z-score is 3.42 (active).

Turning to `Cc1ccc(Oc2ncc(CN3CC(C)OC(C)C3)s2)cc1` (configuration not stated), the z-score was determined as -0.107. On to `N#Cc1ccc(C(=O)Nc2cc(S(=O)(=O)Nc3ccc(Cl)cc3)ccc2N2CCCCC2)cc1`, for which the z-score stood at -0.309.

With `Cc1ccc(C)c(NC(=O)Cc2csc(-c3ccccc3)n2)c1`, the z-score is -0.0885. Next, `CCOC(=O)CN1NC2(CCCCC2)NC1=S`: 0.284; `CC(=O)N1C(=O)c2cccc3cccc(c23)C(=O)N1C(C)=O`: 0.73; `CCC1(C)CC(c2nc(-c3ccc(OC)cc3)cs2)CCS1` (configuration not stated): -0.645. Next, `CCC(C)(C)NC(=O)C(c1ccc(F)cc1)N(Cc1ccco1)C(=O)c1cnccn1` (configuration not stated): 3.05 (active). As to `C=CCN(c1ccc(C(=O)NCCc2ccccc2)cc1)S(C)(=O)=O`, the z-score is -0.00787. `CC1CCCC(C)N1C(=O)CSc1nnc(COc2ccccc2)n1-c1ccccc1` (configuration not stated) registered a z-score of -0.853. On to `C=C(C)CNC(=S)N/N=C/c1ccc(N2CCOCC2)cc1`, for which the z-score came to 0.134.

Consider `O=C(NC1CC1)c1cc2c(s1)-c1ccccc1OC2`, for which the z-score worked out at -0.272. As to `CC1CCN(c2c([N+](=O)[O-])c(=O)n(-c3ccccc3)c3ccccc23)CC1`, the z-score is 0.00884. For the compound `COc1cc(Cn2ccnc2)c(OC)cc1Cn1ccnc1`, the z-score stood at -0.198. The same measure for `CC1CCCCC1NC(=O)CSCC(=O)O` (configuration not stated): -0.0424.

Compound `CC(C)OC(=O)c1cccnc1SCC(=O)N(C)c1ccccc1` registered a z-score of -0.698. In turn, `CC1(C)CC(c2nc(-c3ccc(Cl)cc3)cs2)CCS1` (configuration not stated) gave a z-score of 0.117. In the case of `Cc1c(Br)c([N+](=O)[O-])nn1C(C)C(=O)NCc1cccs1` (configuration not stated), the z-score was -0.152. Regarding `O=C(c1ccc(F)cc1)C1CCN(C(=S)Nc2ccccc2)CC1`, the z-score is -0.612.

`O=C(Oc1ccc(Cl)c2cccnc12)c1ccco1`: the z-score was 0.951.

Compound `CC1CCN(c2oc(-c3ccccc3F)nc2C#N)CC1` yielded a z-score of 2.57. The same measure for `COc1ccc(-c2cc(C(F)(F)F)nc(SCC(=O)NCCN3CCOCC3)n2)cc1OC`: 0.846; for `Cc1oc(C(C)(C)C)cc1C(=O)Nc1cccc(C(=O)O)c1`: -2.4; for `COc1cc(OC)c(OC)cc1/C=N/NC(=O)c1ccc(=O)n(C)c1`: -0.238. For `CN1CCN(C(=O)c2ccccc2N(Cc2ccccc2)S(=O)(=O)c2ccccc2)CC1`, the z-score was found to be -0.185. For the compound `COc1cccc(/C(O)=C2/C(=O)C(=O)N(CCN(C)C)C2c2ccccn2)c1` (configuration not stated), the z-score is -0.249.

Compound `COc1cccc(C(=O)N/N=C(/CCC(=O)O)c2ccccc2)c1` returned a z-score of -0.189.

Compound `CC1CCN(S(=O)(=O)c2ccc(NC(=O)CN3CCN(C)CC3)cc2)CC1` returned a z-score of 0.193. For `O=C(Nc1ccc2c(c1)OCO2)C1CCN(Cc2cnn(-c3ccccc3)c2-n2cccc2)CC1`, the z-score turned out to be -0.13. In turn, `O=C(O)CCSc1nc2ccccc2n1CCOc1ccccc1` returned a z-score of 0.105. As to `O=C(N/N=C/c1ccc(Cl)cc1Cl)Nc1ccccc1`, the z-score was -0.276. In the case of `CC(C)CC(=O)NC(=S)Nc1ccc(Cl)cn1`, the z-score amounted to 2.96.

Take `COc1ccc2c(c1)NC(=O)CC(c1ccccc1)=N2`: the z-score stood at -0.0551. Regarding `O=c1[nH]c(CN2CCN(Cc3ccccc3)CC2)nc2sc3c(c12)CCC3`, the z-score is -0.568. On to `CC(C)NS(=O)(=O)c1ccc(NC(=O)C2CC3C=CC2C3)cc1` (configuration not stated), for which the z-score was -0.0807. `CC1=NN(c2ccc(C)cc2)C(=O)/C1=C\c1ccc(Br)s1` yielded a z-score of -0.327. Compound `CCOC(=O)c1c(NC(=S)Nc2ccccc2)sc2c1CC(C)(C)SC2` had a z-score of -0.0674. For `COC(=O)c1cccc(-n2c(C)cc(C=O)c2C)c1`, the z-score is -0.0226. On to `CC(NC(=O)C1CCCCC1)C(=O)NC1=NCCS1` (configuration not stated), for which the z-score was 0.00509. `Cc1nn(-c2ccccc2)c(C)c1/C=N/NC(=O)c1cc(-c2cccc3ccccc23)n[nH]1` displayed a z-score of -0.481.

`CCCCn1c(SCC(=O)OCC)nc2c1c(=O)[nH]c(=O)n2C` registered a z-score of -0.555. In turn, `CCCCc1c(O)nc2sccn2c1=O` yielded a z-score of -0.251. For `O=C(/C=C/c1ccc2c(c1)OCCCO2)c1ccc2ccccc2c1O`, the z-score turned out to be 0.573. Next, `CCCCOC(=O)c1ccc(NC(=O)/C=C/c2cccs2)cc1`: -0.063. The compound `NCCCCCc1nnc(SCc2ccc(Cl)cc2Cl)o1` came in with a z-score of 2.74.

`Cc1ccc(N/C(SCc2ccccc2C)=C(/C#N)C(=O)NCc2ccco2)cc1C` had a z-score of -0.331. In the case of `COc1ccc(-c2csc(NC(=O)c3nc(-c4ccccc4)oc3C)n2)cc1`, the z-score was 0.528. On to `Cc1ccc([N+](=O)[O-])cc1N/C=C/C(=O)c1ccco1`, for which the z-score is -0.039. For the compound `CCOc1ccc(OCC)c(NC(=O)c2[nH]c(C)c(C(C)=O)c2C)c1`, the z-score is 0.862.
